Data from the supplement of paper PMC4166925.
± gives the standard deviation of the averaged measurements. Whole data set: some 33,000 sequences, median “E-score (dimensionless, -0.5 to 0.5)” near -0.046, cut for the highest 2% near 0.36. The list comes from a sample in which the highest values are over-represented; it also holds similar and randomly drawn sequences.

These sequences were tested on T1, SpTbr T-box DNA-binding domain (GST fusion) (assay: PBM E-score of 8-mer (E-score (dimensionless, -0.5 to 0.5)); Tbr is Tbrain of the sea star Patiria miniata (Pm) or the sea urchin Strongylocentrotus purpuratus (Sp); higher = stronger binding preference). Settings: the construct has about 5 more residues each side.
T1 sequence: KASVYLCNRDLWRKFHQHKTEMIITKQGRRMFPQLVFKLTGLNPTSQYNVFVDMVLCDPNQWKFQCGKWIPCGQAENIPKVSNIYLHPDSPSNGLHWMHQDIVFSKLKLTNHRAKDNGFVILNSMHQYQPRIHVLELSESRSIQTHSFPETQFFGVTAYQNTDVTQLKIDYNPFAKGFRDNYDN
Outline: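 Using the Universal PBM Analysis Suite, every ungapped 8-mer received an enrichment E-score averaged over duplicate arrays. Probe intensities came from double-stranded Universal Agilent oligonucleotide arrays incubated with 200 nM GST-fused Tbr T-box DNA-binding domain in PBS (pH 7.5). That protein was expressed in BL21 E. coli at 20 °C and purified by glutathione affinity chromatography.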

| Sequence | PBM E-score of 8-mer |
| --- | --- |
| CCAACTCA | -0.0818 ± 0.049 |
| CGCACCCA | 0.372 ± 0.029 |
| AACAGAGT | -0.0053 ± 0.1 |
| AGCAACAC | 0.376 ± 0.026 |
| CGCACGTC | 0.331 ± 0.013 |
| AAGGTGTG | 0.4816 ± 0.0018 |
| AACCTAAC | -0.0237 ± 0.04 |
| AACACCGC | 0.299 ± 0.018 |
| GTGTGGGA | 0.387 ± 0.038 |
| ATGACACG | 0.315 ± 0.035 |
| GAACTCGA | 0.194 ± 0.051 |
| CCACCTCA | 0.172 ± 0.067 |
| AGCACTTC | 0.3006 ± 0.0019 |
| CCGAACGC | -0.0118 ± 0.08 |
| CCCACCAC | -0.00552 ± 0.018 |
| CATAAAGA | -0.0483 ± 0.0071 |
| GCGTCAAC | 0.3857 ± 0.0035 |
| ATAACTCC | -0.147 ± 0.029 |
| AGCGTTAA | 0.36 ± 0.025 |
| TCGCACCA | 0.434 ± 0.023 |
| GAGCCTGC | -0.0257 ± 0.039 |
| CGACACGA | 0.174 ± 0.041 |
| CACCTAAC | 0.387 ± 0.018 |
| ACACGTCG | 0.372 ± 0.0071 |
| GTCACGCA | 0.279 ± 0.017 |

| Sequence | PBM E-score of 8-mer |
| --- | --- |
| ACTCGCAT | -0.00696 ± 0.059 |
| AACCTTAG | -0.144 ± 0.086 |
| GATCGGAC | -0.287 ± 0.013 |
| AACGCAAA | 0.0563 ± 0.092 |
| AAACCTCG | 0.0284 ± 0.048 |
| AAAGATCT | -0.1 ± 0.035 |
| CGGGTGCC | 0.18 ± 0.0043 |
| CTCGCACA | 0.37 ± 0.016 |
| ACTAAGCC | -0.223 ± 0.02 |
| CAGCCAAC | 0.106 ± 0.037 |
| AGATGTCC | -0.309 ± 0.003 |
| CGTGCTCA | -0.0222 ± 0.013 |
| AACAACAT | 0.187 ± 0.02 |
| CCCCAAAA | -0.112 ± 0.042 |
| CTCGAGAC | -0.0685 ± 0.051 |
| GCAACAAC | 0.0625 ± 0.016 |
| GAGTCGAC | 0.107 ± 0.061 |
| GGTGAGAC | 0.3819 ± 0.0012 |
| AACCTGGC | 0.0794 ± 0.017 |
| AAGTTTGA | -0.0385 ± 0.021 |
| GCTGACAC | 0.386 ± 0.039 |
| AGTGCCCC | -0.185 ± 0.025 |
| CCTCACAG | 0.149 ± 0.032 |
| CACACCCC | 0.419 ± 0.025 |
| GACCTCAC | 0.137 ± 0.049 |

| Sequence | PBM E-score of 8-mer |
| --- | --- |
| GTCTTGGA | -0.322 ± 0.015 |
| AAGTGGTG | 0.205 ± 0.007 |
| ATGGACAA | 0.101 ± 0.003 |
| ACAAGGTA | 0.0584 ± 0.021 |
| GGCGCGAA | 0.463 ± 0.011 |
| ATCACCAC | 0.113 ± 0.004 |
| TCTATCAA | -0.141 ± 0.0063 |
| CACAGACC | -0.0948 ± 0.053 |
| GCACACGA | -0.113 ± 0.11 |
| CCGCGAAA | 0.32 ± 0.025 |
| CATGTGAG | 0.137 ± 0.0055 |
| CCTATGCG | 0.00647 ± 0.019 |
| CCGATAAA | -0.0119 ± 0.097 |
| ACCTGTGA | 0.3985 ± 0.0028 |
| AGGCGCGC | 0.185 ± 0.039 |
| TACCCGGA | -0.128 ± 0.15 |
| TAACACCA | 0.43 ± 0.011 |
| AAGTTGGT | -0.0114 ± 0.097 |
| CCCCTAAG | -0.17 ± 0.067 |
| GACAACAA | 0.215 ± 0.015 |
| AAACAGCT | 0.0803 ± 0.013 |
| GTGCGAGA | 0.42 ± 0.0079 |
| AGAAGTAT | -0.0503 ± 0.0051 |
| TAGTGTCA | 0.395 ± 0.032 |
| AGGTCGAC | -0.00677 ± 0.036 |

| Sequence | PBM E-score of 8-mer |
| --- | --- |
| AGTTGACA | 0.4138 ± 0.001 |
| AATGTGAT | 0.253 ± 0.0037 |
| CATCGCGC | 0.259 ± 0.032 |
| AGTTGTTA | 0.369 ± 0.04 |
| CAGGTGCC | 0.388 ± 0.034 |
| CGTTAGGA | -0.0398 ± 0.0099 |
| CCCAAATC | -0.108 ± 0.11 |
| TCATTGAA | -0.129 ± 0.0043 |
| ATTAACAG | 0.139 ± 0.014 |
| GCGTGAAA | 0.4597 ± 0.0039 |
| AAGAGGTC | -0.128 ± 0.01 |
| AGGTGGGC | -0.0803 ± 0.021 |
| ACGCGAAG | 0.185 ± 0.027 |
| GTACTATA | -0.112 ± 0.079 |
| ATATGTCG | 0.139 ± 0.047 |
| GGGACACC | 0.226 ± 0.042 |
| ACGCAGGC | -0.149 ± 0.011 |
| AGAAGTGA | 0.289 ± 0.014 |
| AGTGTCTA | 0.17 ± 0.024 |
| CAACACCG | 0.312 ± 0.0065 |
| CTGCGAGA | 0.185 ± 0.0098 |
| CACACTGC | 0.175 ± 0.0027 |
| CACTCGGC | 0.143 ± 0.021 |
| ACTTGTAC | -0.109 ± 0.04 |
| GTCGACAA | 0.275 ± 0.0098 |

| Sequence | PBM E-score of 8-mer |
| --- | --- |
| CACACATA | 0.3998 ± 0.0028 |
| AGGCGCGG | 0.291 ± 0.017 |
| ATCGCAGC | 0.0579 ± 0.024 |
| CACTCAAG | 0.106 ± 0.095 |
| ACGCGAAC | 0.276 ± 0.003 |
| AGTGACAC | 0.435 ± 0.0092 |
| ACAAGAGG | -0.0502 ± 0.064 |
| TATTGCCA | 0.0232 ± 0.0082 |
| ATGACAAA | -0.0554 ± 0.028 |
| GGAGGTGA | 0.374 ± 0.035 |
| AGCCAATG | -0.218 ± 0.056 |
| ATCACCGC | -0.0213 ± 0.03 |
| GCAGCGAA | 0.104 ± 0.068 |
| ATTCTCAA | 0.138 ± 0.062 |
| ATGTGAGC | 0.06995 ± 0.00026 |
| ATGGGCAG | -0.0503 ± 0.058 |
| CATGACAC | 0.3587 ± 0.0021 |
| TATCTCAA | -0.0883 ± 0.013 |
| ATCGCGAC | 0.271 ± 0.036 |
| GCGAGATA | 0.105 ± 0.0039 |
| ACGGTGCG | 0.298 ± 0.024 |
| TTCGCGAA | 0.3584 ± 0.0003 |
| GTCATAAA | -0.00255 ± 0.054 |
| ACTCTTAG | -0.106 ± 0.0089 |
| CACACCTA | 0.4806 ± 0.0011 |

| Sequence | PBM E-score of 8-mer |
| --- | --- |
| AGCTGTGC | 0.214 ± 0.041 |
| GACCGTCA | 0.0838 ± 0.01 |
| TCTTCACA | 0.395 ± 0.015 |
| ACCCCTCT | -0.063 ± 0.085 |
| AAGTTTAT | -0.141 ± 0.074 |
| GCCAGGCC | -0.217 ± 0.036 |
| GCTAGCAC | 0.2678 ± 0.0018 |
| CGTCACAG | 0.232 ± 0.0032 |
| CAGCTGCC | -0.0128 ± 0.074 |
| AGGTGCGC | 0.3101 ± 0.0015 |
| CTCACCTC | 0.444 ± 0.0047 |
| GGTGAAAA | 0.126 ± 0.095 |
| TCATTGGA | -0.0638 ± 0.031 |
| ACTCTCAC | 0.285 ± 0.036 |
| GTTTAGCA | 0.102 ± 0.11 |
| CTGAAAGC | -0.193 ± 0.033 |
| CTGCTAAA | 0.0425 ± 0.15 |
| ACACCCTG | 0.415 ± 0.024 |
| AACTGCTC | 0.00139 ± 0.031 |
| AGATGACG | 0.125 ± 0.029 |
| CGATTTTA | -0.151 ± 0.033 |
| AGAGGAGC | -0.0105 ± 0.083 |
| ATGTCTAG | -0.0188 ± 0.02 |
| ATAGTGTC | 0.272 ± 0.07 |
| CATCCTGG | -0.0597 ± 0.01 |

| Sequence | PBM E-score of 8-mer |
| --- | --- |
| ATCGCAAA | 0.0887 ± 0.0029 |
| GTTCACTA | -0.0482 ± 0.02 |
| GGAGCCCC | -0.206 ± 0.022 |
| ATCACTTA | 0.0863 ± 0.053 |
| CCGCTCTC | -0.00942 ± 0.013 |
| ACGTGAGG | 0.196 ± 0.024 |
| AAGGCGCT | 0.306 ± 0.035 |
| AGCTACAA | -0.161 ± 0.011 |
| CCGCGACG | 0.0384 ± 0.061 |
| GGTGACAC | 0.4606 ± 0.0026 |
| AAGTGCTG | 0.246 ± 0.04 |
| GGCAACAC | 0.3658 ± 0.00072 |
| AAGGTGGC | 0.372 ± 0.0085 |
| CCGGATCG | -0.114 ± 0.033 |
| GCTTGTGA | 0.202 ± 0.074 |
| CGTGAGGA | 0.178 ± 0.011 |
| ATTTGTGG | 0.075 ± 0.012 |
| TGTGAACA | 0.445 ± 0.0018 |
| ACTTGATA | 0.108 ± 0.039 |
| CAGTTCTC | 0.143 ± 0.053 |
| CAAGTGCG | 0.395 ± 0.02 |
| GCCACCCC | 0.181 ± 0.081 |
